# Measured values reported in ChEMBL document CHEMBL3988442, “University of Dundee, Small-Polar-MMV Screening Library” (2021).
# Hit rate of the full screen: of about 69,000 compounds, about 1,000 (1.4%) showed an effect of 50% or more. What follows is part of a selection rich in strong results, with near analogues and random picks from the rest.
# Test system: Leishmania donovani
# Test: Leishmania intramacrophage assay
# Format: functional, organism-based
# Design: scale not given: in the data most compounds retested in dose-response had high values
smiles,measurement,setting,value
O=C(c1ccccc1OCC1CC1)N1CCCC(n2ccnc2)C1 (stereo unspecified),Percent Effect,"30 µM, 30.03 µM",5.028%
Cc1cc(C)n(-c2nc(NCCCO)c3c4c(sc3n2)CCCC4)n1,Percent Effect,"30.3 µM, […]",97.76%
Cc1cc(C)n(C2=NC(NCCC(C)C)c3c(sc4c3CCCC4)N2)n1 (stereo unspecified),Percent Effect,"30.3 µM, […]",29.71%
Cc1nc(CN2CCCC2C(=O)OCc2ccccc2)oc1C (stereo unspecified),Percent Effect,"30.3 µM, […]",0.6047%
c1ccc(-c2noc(CN3CCC(c4ccn[nH]4)CC3)n2)cc1,Percent Effect,"30 µM, 30.03 µM",52.27%
Cc1ccccc1-c1noc(CN2CCC(c3ccn[nH]3)CC2)n1,Percent Effect,"30.3 µM, […]",-17.93%
CC1COCCN1Cc1nc(-c2ccc(F)cc2)no1 (stereo unspecified),Percent Effect,30 µM,12.83%
O=C1NCCN1C1CCN(Cc2nc(-c3ccc(F)cc3)no2)CC1,Percent Effect,30 µM,36.95%
c1ccc(-c2cc(CN3CCC(c4ccn[nH]4)CC3)on2)cc1,Percent Effect,"30 µM, 30.03 µM",56.61%
Cc1cccc(-c2noc(CN3CCC(c4ccn[nH]4)CC3)n2)c1,Percent Effect,"30.3 µM, […]",43.8%
Fc1ccc(-c2noc(CN3CCC(c4cc[nH]n4)CC3)n2)cc1,Percent Effect,"30.3 µM, […]",54.52%
c1cc(C2CCN(Cc3nc(C4CC4)no3)CC2)[nH]n1,Percent Effect,"30.3 µM, […]",12.31%
Cc1ccc(-c2noc(CN3CCC(c4ccn[nH]4)CC3)n2)cc1,Percent Effect,"30.3 µM, […]",12.54%
CC(C)c1cc(C(=O)NCCc2nc(-c3ccncc3)n[nH]2)[nH]n1,Percent Effect,"30.3 µM, […]",-0.4105%
Cc1cc(SC(C)(C)C)ccc1NC(C)C(=O)NC(N)=O (stereo unspecified),Percent Effect,"30.3 µM, […]",-16.97%
Cc1nc(C2CCCC2)sc1C(N)=O,Percent Effect,"30.3 µM, […]",-15.57%
Cc1cnn(CC2CCCN2c2ncnc3ccsc23)c1 (stereo unspecified),Percent Effect,30 µM,46.26%
CCCNC(=O)COc1cccc(-c2nc(C(C)C)no2)c1,Percent Effect,"30.3 µM, […]",13.17%
NCCc1nc(N[C@@H](CO)c2ccccc2)c2ccccc2n1,Percent Effect,"30.3 µM, […]",7.922%
CCC(Nc1nc(CCN)nc2ccccc12)c1cccs1 (stereo unspecified),Percent Effect,"30.3 µM, […]",67.47%
CCC(Nc1nc(CCN)nc2ccccc12)c1cc(C)ccn1 (stereo unspecified),Percent Effect,"30.3 µM, […]",19.32%
CC1c2ncc(Cn3cccn3)n2CCN1S(=O)(=O)C1CC1 (stereo unspecified),Percent Effect,"30.3 µM, […]",4.524%
Cc1ccc2oc(CN3CCC(C(=O)O)(n4ccnc4)CC3)c(C)c2c1,Percent Effect,"30.3 µM, […]",21.21%
CN(C)C[C@@H]1C[C@@H]2CN(Cc3nccn3C)CC[C@@H]2N1CC1CC1,Percent Effect,"30.3 µM, […]",27%
CC(C)C(=O)N1CCN(c2ncnc3cc4c(cc23)OCCO4)CC1,Percent Effect,"30.3 µM, […]",56.87%
CCC(=O)N1CCN(c2ncnc3cc4c(cc23)OCCO4)CC1,Percent Effect,"30.3 µM, […]",-95.64%
CC(=O)N1CCN(c2ncnc3cc4c(cc23)OCCO4)CC1,Percent Effect,"30.3 µM, […]",39.4%
COc1cc2cc(C(=O)N[C@@H](C)C(=O)O)n(C)c2c(OC)c1OC,Percent Effect,"30 µM, 30.03 µM",2.156%
O=C(c1cccnc1)N1CCc2onc(CN3CCCC3)c2C1,Percent Effect,"30.3 µM, […]",14.82%
Cc1nnc2n1CCN(CC(O)CN1CCC(C)CC1)C2 (stereo unspecified),Percent Effect,"30.3 µM, […]",33.92%
CCC(CN1CCCC1)n1cncc1-c1cnn(-c2ccc(F)cc2)c1.Cl (stereo unspecified),Percent Effect,"30.3 µM, […]",14.1%
COc1c(C)cnc(CN(C)C2CCOC3(CCOCC3)C2)c1C (stereo unspecified),Percent Effect,"30.3 µM, […]",5.753%
COc1c(C)cnc(CN(C)C2CCCCC2)c1C,Percent Effect,"30.3 µM, […]",77.94%
COc1c(C)cnc(CN(C)C2CCN(C3CCOCC3)CC2)c1C,Percent Effect,"30.3 µM, […]",38.73%
CC(Cn1cccn1)C(=O)N1CCCN(Cc2cscn2)CC1 (stereo unspecified),Percent Effect,"30.3 µM, […]",10.45%
O=C(c1cccs1)N1CCc2c(nc(N3CCCC3)[nH]c2=O)C1,Percent Effect,"30.3 µM, […]",-25.29%
CN(C)C(=O)C1CCN(Cn2nc(-c3ccc(F)cc3)oc2=O)CC1,Percent Effect,30 µM,-5.064%
c1cnnc(N2CCCC(NCc3nc(-c4ccsc4)no3)C2)c1 (stereo unspecified),Percent Effect,"30.3 µM, […]",12.92%
CC(NCc1cnc(N2CCN(C)CC2)nc1)c1ccc(F)cc1 (stereo unspecified),Percent Effect,"30.3 µM, […]",58.55%
CC(NCc1ccncc1)c1ccc(N2CCN(C)CC2)c(F)c1.Cl (stereo unspecified),Percent Effect,"30.3 µM, […]",-0.6983%
CN1CCN(c2ncc(CNCCCc3cccc(F)c3)cn2)CC1,Percent Effect,"30.3 µM, […]",20.79%
Cn1ccnc1CNC1CCCOc2c1ccc1ccccc21 (stereo unspecified),Percent Effect,"30.3 µM, […]",20.1%
Cc1ccc2c(c1)OCCCC2NCc1nccn1Cc1ccccc1 (stereo unspecified),Percent Effect,"30.3 µM, […]",50.6%
c1ccc(Cn2ccnc2CNC2CCCOc3ccccc32)cc1 (stereo unspecified),Percent Effect,"30.3 µM, […]",4.41%
Cc1ccc2c(c1)OCCCC2NCc1nccn1CC(C)C (stereo unspecified),Percent Effect,"30.3 µM, […]",9.865%
Cc1cccc2c1OCCCC2NCc1nccn1Cc1ccccc1 (stereo unspecified),Percent Effect,"30.3 µM, […]",82.89%
Cc1ccc2c(c1)C(NCc1nccn1Cc1ccccc1)CCCO2 (stereo unspecified),Percent Effect,"30.3 µM, […]",23.59%
Cc1noc([C@@]23CCO[C@@H]2CCN(C(=O)CCC(C)C)C3)n1,Percent Effect,"30.3 µM, […]",-4.868%
COCCN(CCC#N)S(=O)(=O)c1ccc(F)cc1Cl,Percent Effect,"30.3 µM, […]",-7.04%
Cc1nc(CNC(=O)Cn2nc(-c3ccc(F)cc3)oc2=O)cs1,Percent Effect,"30 µM, 30.03 µM",-4.773%
COc1ccc(-c2cn(CCSc3ncn[nH]3)nn2)cn1,Percent Effect,"30.3 µM, […]",35.9%
Cc1nn(C)c(C)c1CN(C(=O)c1cc(Cl)c[nH]c1=O)C(C)C,Percent Effect,"30.3 µM, […]",14.01%
Cc1ncc2c(n1)CCCC2NC(=O)c1ccc(Cn2cccn2)cc1 (stereo unspecified),Percent Effect,"30.3 µM, […]",26.01%
Cc1nn(CC(F)F)c2c1c(C(F)F)cc(=O)n2CC(=O)O,Percent Effect,"30.3 µM, […]",-4.895%
COC(=O)Cn1c(=O)cc(C(F)F)c2c(C)nn(CC(F)F)c21,Percent Effect,"30.3 µM, […]",51.48%
CCCn1nc(C)c2c(C(F)F)cc(=O)n(CC(=O)O)c21,Percent Effect,"30.3 µM, […]",18.18%
